ATG4B inhibitor: ATG4B (human) cysteine protease inhibition; 0.51% of 340,000 active; Q9Y4P1; ATG4B cleavage of LC3-PLA2, NBD-HPC fluorescence, 1 h; inhibition, % at 8.33 µM; in the data active means inhibition above about 40%
F508del corr: correctors of CFTR F508del function in bronchial epithelial cells | CFBE cells, YFP halide quenching; stimulated with forskolin plus potentiator P3; % fluorescence drop versus neutral controls | activity (quench increase), % at 7.58 µM | 0.36% of 350,000 active;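 active means mean added fluorescence quench of at least 8% versus neutral control, with both replicates also reaching 8%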;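 further: cells transiently co-express mutant CFTR-F508del with the halide-sensitive YFP; corrector assay measuring rescue of mutant channel to the surface after 24 h compound exposure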
SKN-1 block: inhibitors of C. elegans SKN-1 | C. elegans VP596 Pgst-4::GFP/RFP ratio, acrylamide-induced, 24 h | inhibition, % at 21.8 µM | 0.49% of 360,000 active;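 active means interference check ratio from 0.5 to 1.5 plus GFP to RFP signal ratio inhibition reaching or exceeding a fixed threshold, cut at about 30% in these data, passing the limit was not always enough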
MPTP block: permeability transition pore inhibition. isolated mouse mitochondria, Ca2+ swelling absorbance, 30 min. 1.4% of 360,000 active. AID 602449. inhibition, % at 10 µM;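 active means inhibition of 50% or more, scaled per plate between neutral and stimulator controls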;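 further: 0% = DMSO wells given calcium and 100% = 1 mM EGTA wells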
NRP1-CendR mod: modulators of CendR peptide binding to human neuropilin-1; inhibition, % at 25 µM; O14786; AID 602438; 0.85% of 360,000 active; FAM-RPARPAR peptide binding to NRP-1, fluorescence polarization;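 active means inhibition or corrected inhibition above about 18%, plus a signal ratio from 0.5 to 1.5, limit read from the data, passing the limit was not always enough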
Target sequence (O14786 whole entry, looked up): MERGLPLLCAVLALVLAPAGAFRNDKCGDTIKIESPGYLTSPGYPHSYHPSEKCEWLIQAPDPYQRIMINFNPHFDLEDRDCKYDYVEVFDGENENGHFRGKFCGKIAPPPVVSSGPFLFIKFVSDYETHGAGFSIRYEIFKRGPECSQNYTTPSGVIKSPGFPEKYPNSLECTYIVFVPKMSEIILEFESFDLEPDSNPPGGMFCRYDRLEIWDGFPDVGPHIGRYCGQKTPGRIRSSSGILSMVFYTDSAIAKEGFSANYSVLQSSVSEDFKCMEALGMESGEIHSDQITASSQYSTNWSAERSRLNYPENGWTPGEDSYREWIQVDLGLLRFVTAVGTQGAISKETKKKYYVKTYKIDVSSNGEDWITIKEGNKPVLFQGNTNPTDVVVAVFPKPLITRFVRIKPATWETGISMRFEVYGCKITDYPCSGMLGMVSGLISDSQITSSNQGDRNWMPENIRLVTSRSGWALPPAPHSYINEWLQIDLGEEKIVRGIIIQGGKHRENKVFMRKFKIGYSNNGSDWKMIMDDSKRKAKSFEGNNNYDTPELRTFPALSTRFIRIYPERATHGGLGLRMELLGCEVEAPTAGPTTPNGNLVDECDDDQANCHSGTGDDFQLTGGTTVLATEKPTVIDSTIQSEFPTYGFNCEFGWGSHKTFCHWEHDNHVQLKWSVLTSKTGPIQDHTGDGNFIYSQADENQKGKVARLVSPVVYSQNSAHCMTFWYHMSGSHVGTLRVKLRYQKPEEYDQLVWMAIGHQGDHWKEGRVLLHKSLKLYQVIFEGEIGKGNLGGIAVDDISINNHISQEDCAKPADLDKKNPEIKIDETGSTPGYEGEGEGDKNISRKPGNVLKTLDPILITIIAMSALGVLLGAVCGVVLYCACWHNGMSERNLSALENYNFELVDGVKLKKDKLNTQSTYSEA
Rh123 counter: Rhodamine 123 counter-screen of mitochondrial pore hits; inhibition, % at 10 µM; isolated mitochondria, membrane potential, Rhodamine 123 fluorescence; 78% of 5,000 active; shares compounds with MPTP block; in the data active means inhibition above about 22%;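 further: 0% = DMSO vehicle and 100% = positive control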
MPTP abs DR: MPTP inhibition, dose response swelling confirmation | shares compounds with MPTP block | isolated mitochondria swelling, absorbance | IC50, µM | 58% of 780 active | AID 651561; in the data active means IC50 below about 20 µM
MPTP counter DR: counter-screen for mitochondrial permeability transition pore inhibitors, dose response | shares compounds with MPTP block | isolated mitochondria counterscreen, fluorescence read-out | IC50, µM | 49% of 780 active | AID 651564; in the data active means IC50 below about 80 µM
The depositor's hits bear a star; . = not tested or not shown. Hits are enriched below; roughly 2.7% of the tested compounds scored in any of these assays.

SMILES	ATG4B inhibitor	F508del corr	SKN-1 block	MPTP block	NRP1-CendR mod	Rh123 counter	others
CCCC1=NN(c2ccc([N+](=O)[O-])cc2)C(=O)/C1=C\N(C)C	6	.	3	78*	7	26*
O=C(Nc1ccc(OC(F)F)cc1)Nc1cccc(C(F)(F)F)c1	-2	.	-3	86*	-4	63*
Cc1cc(/C=C2\SC(=S)N(C)C2=O)c(C)n1-c1ccccc1O	0	-3	11	92*	-147	67*
Cc1nn(C)c(C)c1CN(C)S(=O)(=O)c1ccc(F)cc1	-3	.	-11	-1	3	.
Cc1ccc(NC(=O)c2cc(C(=O)c3cc(Cl)ccc3O)cn(-c3ccc(C)cc3)c2=O)cc1	-1	.	14	92*	-42	85*
COc1ccc2c(c1)c[n+](C)c1c3cc(OC)c(OC)cc3ccc21	.	2	4	-3	-5	.
C[C@@H]1CN([C@@H](C)CO)C(=O)Cc2cc(NS(=O)(=O)c3ccc(F)cc3)ccc2O[C@H]1CN(C)C	.	0	.	.	.	.
O=C(c1ccsc1)N1CCCC(Nc2ccc(F)c(F)c2)C1 (stereo not given)	22	0	-3	0	9	.
COc1ccc(S(=O)(=O)N[C@@H]2CC[C@H](CC(=O)N3CCc4ccccc4C3)O[C@@H]2CO)cc1	.	0	.	.	.	.
Cc1ccc2[nH]c(=O)c(CN(CCCN(C)C)C(=S)NCCc3ccccc3)cc2c1	-9	1	2	86*	5	-10	MPTP abs DR=12*;MPTP counter DR=>80
CCCCCCC(=O)N=Nc1c(O)[nH]c2ccc([N+](=O)[O-])cc12	0	-2	-6	10	13	.
C[C@@H]1CN([C@@H](C)CO)C(=O)c2cc(NC(=O)Cn3cnnn3)ccc2O[C@H]1CN(C)S(C)(=O)=O	.	0	.	.	.	.
O=C(C[C@@H]1CC[C@@H](NC(=O)Nc2ccc(C(F)(F)F)cc2)[C@@H](CO)O1)NCc1cccc(F)c1	.	4	.	.	.	.
C=CCN1C(c2ccccc2)=CS/C1=C(\C#N)c1nnc2n1CCCCC2	8	.	9	-1	-2	.
COc1ccc2sc(N(CCCN(C)C)C(=O)c3ccc(S(=O)(=O)N4CCc5ccccc5C4)cc3)nc2c1	8	-10	5	86*	8	-19
Cc1ccc(S(=O)(=O)N(C)C)cc1NC(=S)NC(=O)C12CC3CC(CC(C3)C1)C2	-5	.	-8	60*	0	35*
CCC(=O)N1[C@@H]2Cn3c(ccc(-c4cncnc4)c3=O)[C@H]1[C@@H](C(=O)N1CCc3ccccc3C1)[C@@H]2CO	.	1	.	.	.	.
CN(/N=C/c1cc([N+](=O)[O-])ccc1O)c1ccccc1	-12	.	3	57*	-10	66*
CC(=O)N1CCc2cc(S(=O)(=O)NCCC3=CCCCC3)ccc21	-3	.	3	61*	5	82*
COc1cccc(CN2[C@@H]3CN(C(=O)c4cccnc4)c4ccccc4[C@@H]3[C@@H]2CO)c1	.	1	.	.	.	.
CCCC#Cc1ccc([C@H]2[C@@H](CO)N3CCCCN(S(=O)(=O)c4ccccc4C)C[C@@H]23)cc1	.	1	.	.	.	.
O=S(=O)(Nc1ncnc2scc(-c3ccc(F)cc3)c12)c1cc(F)ccc1F	-3	1	1	57*	-12	75*
Cc1ccc(SCCC(=O)N/N=C/c2ccccc2O)cc1	-9	.	-3	52*	-4	45*
O=C(CN(Cc1ccco1)C(=O)CNS(=O)(=O)c1ccc(Cl)cc1)NCC1CCCO1 (stereo not given)	4	-1	-10	0	9	.
NC(=S)N=Nc1c(O)[nH]c2ccc(F)cc12	7	1	0	2	13	.
COc1ccccc1CNc1nc(NCCOc2ccccc2Cl)c2sccc2n1	.	-3	-5	50*	-18	92*
O=C(Cc1ccccc1)N[C@@H]1C=C[C@H](CC(=O)N2CCCCC2)O[C@H]1CO	.	1	.	.	.	.
CNC[C@@H]1Oc2cc(C#CCOC)ccc2S(=O)(=O)N([C@@H](C)CO)C[C@H]1C	.	1	.	.	.	.
N#C[C@@H]1[C@H](c2ccccc2)[C@@H](CO)N1S(=O)(=O)c1ccc(F)cc1	.	1	.	.	.	.

Source: PubChem
